High-throughput results from PubChem BioAssay.
BoNT-A LC inh2 – blocks Botulinum neurotoxin A light chain protease | multiplex microsphere protease substrate cleavage, flow cytometry | inhibition, % at 10 µM | 360,000 compounds, 0.17% hits
BoNT-F LC inh – blocks Botulinum neurotoxin F light chain protease; inhibition, % at 10 µM; 360,000 compounds, 0.22% hits; AID 588497; Multiplex microsphere protease cleavage assay, flow cytometry; in the data active = inhibition above about 35%, passing the limit was not always enough; inconclusive = no clear call, values can overlap the other calls
Autofluor counter – counter-screen for toxin protease inhibitors: compound fluorescence; compound autofluorescence counterscreen, microsphere flow cytometry; stronger effect = higher value; 360,000 compounds, 3.1% hits; fluorescence intensity (concentration not given with the values); in the data active = fluorescence intensity above about 16000; inconclusive = no clear call, values can overlap the other calls
SARS 3CLpro inh – SARS-CoV 3CLpro protease inhibition. P0C6X7. recombinant SARS-CoV 3CLpro, quenched FRET peptide cleavage. inhibition, % at 6 µM. 290,000 compounds, 0.14% hits. AID 1706; in the data active = inhibition above about 12%
Anthrax LF prot – inhibitors of Bacillus anthracis lethal factor protease. inhibition, % at 10 µM. P15917. AID 588501. 360,000 compounds, 0.12% hits. multiplex microsphere protease cleavage assay, LF
BoNTA LC inh 1 – inhibitors of Botulinum neurotoxin A light chain protease | shares compounds with BoNT-F LC inh | multiplex microsphere protease assay, flow cytometry | inhibition, % at 10 µM | 720 compounds, 3% hits | AID 602139; in the data active = inhibition above about 32%
BoNT-F LC CP1 – BoNT/F light chain protease inhibition | shares compounds with BoNT-F LC inh | multiplex microsphere protease cleavage assay, flow cytometry | inhibition, % at 10 µM | 720 tested, under 10 active | AID 602140; call rule not given here
LF protease CP1 – Bacillus anthracis lethal factor protease inhibition; inhibition, % at 10 µM; multiplex microsphere protease cleavage assay, LF; 720 tested, under 10 active; shares compounds with BoNT-F LC inh; call rule not given here
Hits are given with their value; i = inactive; ? = inconclusive; nt = no result shown. Most compounds without a hit are left out; they make up all but 3.5% or so of the library. Rule as the data show it, unless noted: active = inhibition above about 30%; inconclusive = no clear call, values can overlap the other calls; inactive = below that.

SMILES | BoNT-A LC inh2 | BoNT-F LC inh | Autofluor counter | SARS 3CLpro inh | Anthrax LF prot | BoNTA LC inh 1 | BoNT-F LC CP1 | LF protease CP1
Cc1c(Br)c([N+](=O)[O-])nn1C(C)C(=O)NCc1ccco1 (centres undefined) | i | i | i | i | i | nt | nt | nt
Cc1nn(-c2nnc(NC3CCCCC3)nn2)c(C)c1Br | 34.7 | i | i | i | i | i | i | i
Cc1n[nH]c(C)c1CCNC(=O)C1CCC(=O)N(CCc2cccc(F)c2)C1 (centres undefined) | i | 34.8 | ? | i | i | i | i | i
Cc1ccc(CN(Cc2ccc(C)o2)C(=S)NCC(=O)O)cc1 | i | i | i | i | i | nt | nt | nt
CC(C)(C)c1cc(C(=O)CCN2CCOCC2)cc(C(C)(C)C)c1O | i | i | i | i | i | i | i | i
Cc1ccc(CCNC(=O)CS(=O)Cc2nc(-c3ccccc3F)oc2C)cc1 (centres undefined) | i | i | i | i | i | nt | nt | nt
CCOC(=O)C(O)(c1ccc(N(CC)S(=O)(=O)c2ccc(C)cc2)cc1)C(F)(F)F (centres undefined) | i | 70.2 | i | i | i | i | i | i
CC1(C)CC(=O)c2cc(OCC(=O)N3CCCCCC3)ccc2O1 | i | i | i | i | i | nt | nt | nt
COc1ccc(-c2nc3ccc(Cl)cn3c2CC(C)(C)C)cc1OC | i | i | i | nt | i | nt | nt | nt
O=C(Nc1ccccc1C(=O)O)c1cc(S(=O)(=O)Nc2ccccc2)ccc1Cl | i | ? | i | i | i | i | i | i
Cc1ccc(C2CC(c3cccs3)=NN2S(=O)(=O)c2ccc(C)cc2)cc1 (centres undefined) | i | i | i | i | i | nt | nt | nt
NC(=O)CSc1nnc(NC(=O)c2cccc(S(=O)(=O)N3CCCCC3)c2)s1 | i | i | i | i | i | nt | nt | nt
Cc1cc2c(sc3c(C)ccc(C)c32)c(C)n1 | i | ? | i | i | i | i | i | i
CCOc1ccc(CC2c3cc(OCC)c(OCC)cc3CCN2C(=O)CN2CCN(C)CC2)cc1OCC (centres undefined) | i | 34.7 | i | i | i | i | i | i
COc1ccc(-c2cc3ccccc3n2CC(O)Cn2nc(C)cc2C)cc1 (centres undefined) | 151.5 | i | i | i | 49.0 | i | i | i
CC1CCN(CCCNC(=O)C2CCCN(c3ncnc4c3nc3n4CCCCC3)C2)CC1 (centres undefined) | i | i | i | i | i | nt | nt | nt
O=[N+]([O-])c1ccc(-c2cn3c(n2)CCC3)cc1 | i | 36.8 | ? | i | i | i | i | i
CCOC(=O)CN1C(=O)C2(OCCCO2)c2ccccc21 | i | i | i | i | i | nt | nt | nt
Cc1ccc(NS(=O)(=O)c2ccc(Cl)c(C(=O)Nc3cccc(C(=O)O)c3)c2)cc1 | i | ? | i | i | i | i | i | i
CCCc1nc2oc3c(NCCOCCO)ncnc3c2c2c1COC(C)(C)C2 | i | i | i | i | i | nt | nt | nt
Cc1cccc(NC(=S)N(CCN(C)C)C(C)c2cccnc2)c1 (centres undefined) | i | i | i | i | i | nt | nt | nt
O=C(O)c1ccc(NS(=O)(=O)c2ccc(Cl)c(C(=O)Nc3ccccc3)c2)cc1 | i | ? | i | i | i | i | i | i
Cc1ccnc(SCC(=O)N2CCc3ccccc3C2)n1 | i | i | i | i | i | nt | nt | nt
COc1ccccc1-c1ccc(SCc2ccccc2)nn1 | 32.5 | i | i | i | i | i | i | i
CNc1snc(C)c1C(=O)OCC(=O)c1cc(F)ccc1OC | i | i | i | nt | i | nt | nt | nt
SMILES | BoNT-A LC inh2 | BoNT-F LC inh | Autofluor counter | SARS 3CLpro inh | Anthrax LF prot | BoNTA LC inh 1 | BoNT-F LC CP1 | LF protease CP1
CCOC(=O)CC(=O)CSc1ncc(C(=O)OCC)c(N)n1 | i | 134.1 | i | i | 50.3 | i | i | i
Cc1cccc(C(=O)OCC(=O)NC(C)CCc2ccccc2)c1O (centres undefined) | i | i | i | i | i | nt | nt | nt
O=C(CN(C(=O)CNS(=O)(=O)c1ccc(F)cc1)c1ccccc1F)NCc1ccco1 | i | 34.9 | i | i | i | i | i | i
CSc1cccc(N/C(=N/S(=O)(=O)c2ccccc2)NN)c1 | i | i | i | i | i | nt | nt | nt
CCC(C)NC(=O)c1cc2cc3ccc(OC)cc3nc2s1 (centres undefined) | i | i | i | i | i | i | i | i
O=C(COC(=O)c1ccccc1C(=O)c1ccc(Cl)cc1)NCCc1ccccc1 | i | i | i | i | i | nt | nt | nt
C=CCNCCCCOc1c(Cl)cc(C)cc1Br | nt | nt | nt | i | nt | nt | nt | nt
